Measurements as given in PubChem BioAssay AID686978 (National Center for Advancing Translational Sciences (NCATS), 2013).
In all, about 420,000 compounds went through this assay and about 64,000 (15%) were called active. Another 27% or so got no clear call; they are omitted. Calls come from the whole dose curve; as a rule, active = well fitted inhibition curve with a large enough effect; inconclusive = small, poorly fitted or top-dose-only effect; inactive = flat fitted curve, though single readings scatter. These entries were drawn from the full list. Entries that show only a call come without a potency.

Assay: qHTS for Inhibitors of human tyrosyl-DNA phosphodiesterase 1 (TDP1): qHTS in cells in absence of CPT; note: nearly all actives have a fitted effect of over 55% in size
Conditions: DT40 Tdp1-/- hTDP1 cells, no CPT, ATP luminescence, 48 h; activity change, negative = growth inhibition: at 46.2 µM (top of the series)
In short: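 Chicken DT40 Tdp1-/- cells stably complemented with human TDP1 were seeded at 400 cells/well with DMSO in place of 20 nM camptothecin. After compound pinning, cells grew at least 48 hr at 37 °C; viability read by CellTiter-Glo luminescence.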
Potency is the fitted concentration of half-maximal effect.

Row | SMILES | Potency
1 | CCC1(C)COC(c2ccc(OC)c(OC)c2)OC1 (configuration not stated) | inactive
2 | CSc1nn(Cc2cccc(C)c2)c(N)c1S(=O)(=O)c1ccccc1 | 18.4 µM (active)
3 | COc1cc(NS(=O)(=O)c2cccs2)cc(OC)c1 | inactive
4 | CC1(C(=O)OCC(=O)Nc2ncc(Cl)cc2Cl)CC1(Cl)Cl (configuration not stated) | inactive
5 | Cc1ccc(S(=O)(=O)c2c(N)n(C)c3nc4ccccc4nc23)cc1 | 13 µM (active)
6 | Cc1nn(CCOc2ccccc2)c(=O)n1-c1ccccc1F | inactive
7 | COC(=O)C1=C(C)N(C)C(=S)NC1c1cc(OC)ccc1OC (configuration not stated) | inactive
8 | COc1cccc(N(CC(=O)NCCSc2ccccn2)S(C)(=O)=O)c1 | inactive
9 | Cc1cc(C)n(-c2nnc(N3CCN(c4ccccc4)CC3)nn2)n1 | inactive
10 | C/C(=N/NC(=O)CC(=O)N/N=C(\C)c1ccc([N+](=O)[O-])cc1)c1ccc([N+](=O)[O-])cc1 | inactive
11 | O=C(CN1CCc2ccccc21)NC(c1ccccc1)c1ccccc1 | inactive
12 | Cc1cc(=O)oc(C)c1C(=O)NCc1ccc(F)cc1 | inactive
13 | Cc1ccc(-c2noc(CC(c3ccccc3)c3ccccc3)n2)cc1 | inactive
14 | Cc1[nH]n(-c2cccc(Cl)c2)c(=O)c1-c1ccc(Cl)cc1 | 16.4 µM (active)
15 | CC(=O)c1c(C)[nH]c(C(=O)CN2C(=O)NC(C)(C)C2=O)c1C | inactive
16 | O=C(COC(=O)c1ccccn1)NNC(=O)c1ccc([N+](=O)[O-])cc1 | inactive
17 | COc1ccc(-c2c(NC(=O)c3ccco3)oc3ccc(Cl)cc3c2=O)cc1 | inactive
18 | Cc1cc(C(=O)NCC2Cc3cccc(-c4cncnc4)c3O2)c(C)o1 (configuration not stated) | inactive
19 | COc1cccc(CC2(CO)CCN(Cc3cnc(-c4cccc(C)c4)nc3)CC2)c1 | 20.6 µM (active)
20 | COc1ccc(S(=O)(=O)NCCc2c[nH]c3ccccc23)cc1OC | inactive
21 | CCCS(=O)(=O)Nc1ccc(-c2cn3c(n2)SCC3)cc1 | inactive
22 | CCNC(=O)C1CCCN(C(=O)c2cc(F)ccc2C)CC1 (configuration not stated) | inactive

Row | SMILES | Potency
23 | CCN(CC(=O)NCC(=O)Nc1cccc(C)c1C)Cc1ccccc1 | inactive
24 | O=C1C[C@H]2C=CCc3cccc(c32)CN1Cc1ccccc1 | 20 µM (active)
25 | CCc1cccc(C)c1NC(=O)COC(=O)CC1CCCC1 | inactive
26 | CS(=O)(=O)c1ccc2nc(NC(=O)c3ccc(N4CCCC4=O)cc3)sc2c1 | inactive
27 | O=C1Cc2cc(S(=O)(=O)Nc3ccc(OC(F)(F)F)cc3)cc3c2N1CCC3 | 18.4 µM (active)
28 | CC(NC(=O)CN1CCN(Cc2ccc(Cl)cc2)C1=O)c1ccc2c(c1)OCCO2 (configuration not stated) | inactive
29 | COc1cc(Cl)cc(C2NC(=O)NC(C)=C2C(=O)NCc2ccccc2)c1O (configuration not stated) | inactive
30 | CCN(c1ccccc1)S(=O)(=O)c1cc2c(cc1C)n(C)c(=O)c(=O)n2C | inactive
31 | COc1ccc(NC(=O)COC(=O)C2COc3ccccc3O2)cc1 (configuration not stated) | inactive
32 | COCCCNC(=O)C1CCC(CNS(=O)(=O)c2ccc(OC)cc2)CC1 (configuration not stated) | inactive
33 | CCN(CC(=O)Nc1ccc(OC)cc1)C(=O)c1ccc(=O)n(Cc2ccccc2)n1 | inactive
34 | Cc1ccc(C)c2[nH]c(=O)c(CCNC(=O)CC(C)C)cc12 | inactive
35 | CC1CC(C)CN(C(=O)CCNC(=O)Cn2cnc3ccccc3c2=O)C1 (configuration not stated) | inactive
36 | O=S(=O)(c1cccc(C(F)(F)F)c1)N1c2ccccc2-n2cccc2C1c1cccnc1 (configuration not stated) | 18.4 µM (active)
37 | CC(C)c1ccc(C2C(C#N)=C(N)Oc3c2oc(CO)cc3=O)cc1 (configuration not stated) | inactive
38 | CC(CCN1CCN=C1N(C)C)c1ccccc1 (configuration not stated) | inactive
39 | CCCCSCCCNC(=O)C1CCC(CNS(=O)(=O)c2ccc(NC(C)=O)cc2)CC1 (configuration not stated) | inactive
40 | Cc1cc(Cl)ccc1C(=O)C1CCCN(C(=O)c2ccc3c(c2)OCO3)C1 (configuration not stated) | 8.2 µM (active)
41 | O=C1NC(=O)C2C1C(c1ccc([N+](=O)[O-])cc1)=NN2Cc1ccccc1 (configuration not stated) | inactive
42 | C[C@H](NC(=O)c1ccccc1)C(=O)OCC(=O)c1c[nH]c2ccccc12 | inactive
43 | O=C(NN1C(=O)C2C3C=CC(C3)C2C1=O)c1ccco1 (configuration not stated) | inactive
44 | O=C(OCc1cc(Cl)ccc1OC(F)F)c1cccnc1 | inactive

Row | SMILES | Potency
45 | CC(C)(C)C(=O)N1CCC[C@@]1(CO)C(=O)O | inactive
46 | Cc1ccc(S(=O)(=O)NCCc2nnc3ccc(SCc4cccnc4)nn23)cc1 | inactive
47 | CCc1ccccc1NC(=O)/C(=C/c1ccccc1)c1ccccc1 | 23.1 µM (active)
48 | O=C(CCc1ccccc1F)N1CCN(c2ccccc2)CC1 | inactive
49 | Cc1nn(CC(=O)NCc2ccccn2)c(C)c1[N+](=O)[O-] | inactive
50 | O=C(CC1NCCNC1=O)Nc1cc(Cl)cc(Cl)c1 (configuration not stated) | inactive
51 | CCc1ccc2c(c1)C1(NN=C(c3ccccc3)S1)C(=O)N2 (configuration not stated) | 2.31 µM (active)
52 | Cc1nnc(NC(=O)CSc2nccn2-c2cccc(C)c2C)s1 | 3.26 µM (active)
53 | Cc1cc(-c2ccc(C)c(S(=O)(=O)N3c4ccccc4CC3C)c2)on1 (configuration not stated) | 23.1 µM (active)
54 | O=S(=O)(Cc1cc(Cl)nc(-c2cccnc2)n1)c1ccccc1 | inactive
55 | COc1ccccc1N1CCN(CC(=O)NC(=O)NCc2ccco2)CC1 | inactive
56 | Cc1cccc(N2CCN(C(=O)c3cc4c(=O)oc5ccccc5c4s3)CC2C)c1 (configuration not stated) | inactive
57 | COc1ccc(Cl)cc1NC(=O)CN(C)C(=O)c1cc(-c2cccs2)nn1-c1ccccc1 | 18.4 µM (active)
58 | COc1ccc(C(=O)COC(=O)CCCC(=O)Nc2cc(C(F)(F)F)ccc2Cl)cc1 | inactive
59 | COc1ccc(-c2nc(CN3CCC(C(=O)NCc4ccccc4)CC3)c(C)o2)cc1OC | inactive
60 | CC(OC(=O)CCC(=O)c1ccccc1)C(=O)Nc1ccc(F)cc1 (configuration not stated) | inactive
61 | O=C(COC(=O)c1ccccc1OCCOc1ccccc1)Nc1cccc(Br)c1 | inactive
62 | Cc1cc(=O)oc2c3c(cc(OCC(=O)N[C@H](C(=O)O)c4ccccc4)c12)OC(C)(C)CC3 | inactive
63 | O=C(COC(=O)c1cccs1)Nc1ccccc1Cl | inactive
64 | Cc1ccc(NC(=O)CSCC(=O)N2CCOCC2)cc1 | inactive
65 | COCCn1c(C)cc(C(=O)COC(=O)/C=C/c2cccc(OC)c2)c1C | inactive
66 | O=C(O)CCc1cccnc1 | inactive

Row | SMILES | Potency
67 | COC(=O)c1ccccc1C(=O)NCc1nc(N2CCCC2)c2cccc(C)c2n1 | inactive
68 | COc1ccccc1CNc1ncnc2ccc(-c3c(C)noc3C)cc12 | 11.6 µM (active)
69 | O=C1CCc2cc(S(=O)(=O)Nc3ccc(C(F)(F)F)cc3)cc3c2N1CC3 | inactive
70 | Cn1c(=O)c(CCc2ccccc2)nc2cnc(Nc3ccccc3)nc21 | inactive
71 | COCCN(C(=O)CSCc1ccc(C)cc1)c1c(N)n(CC(C)C)c(=O)[nH]c1=O | inactive
72 | CC1=CC(=NNS(=O)(=O)c2ccc([N+](=O)[O-])cc2)CC(C)(C)C1 | inactive
73 | COc1ccccc1N(CC(=O)Nc1c(C)n(C)n(-c2ccccc2)c1=O)S(=O)(=O)c1ccccc1 | inactive
74 | O=C(CCc1ccccc1)NCCc1cccs1 | inactive
75 | O=C1c2ccccc2-c2ccccc2NC1O (configuration not stated) | inactive
76 | CCOC(=O)c1cnc(Nc2nc3ccccc3o2)nc1CSC(=S)N1CCCCC1 | 0.0326 µM (active)
77 | COc1ccc(/C=C/c2noc(-c3ccccc3O)n2)cc1OC | inactive
78 | Cc1ccc(-n2c(SCC(=O)N3CCC(C(=O)O)CC3)nc3ccccc3c2=O)cc1C | inactive
79 | O=S(=O)(c1ccccc1)N1CCc2ccccc21 | inactive
80 | O=C(NC1Cc2ccccc2C1)c1cc(COc2cccc(C(F)(F)F)c2)on1 | inactive
81 | COc1ccccc1N(CC(=O)Nc1ccc(C(F)(F)F)cc1)S(C)(=O)=O | inactive
82 | COc1cc(OC)c(C(=O)NC2CC(C)(C)NC(C)(C)C2)cc1OC | inactive
83 | O=C(Nc1ccnc(-c2ccncc2)n1)c1cccs1 | inactive
84 | COCCN(C(=O)c1ccccc1F)c1c(N)n(Cc2ccccc2)c(=O)[nH]c1=O | inactive
85 | N#CCSc1nn(-c2ccc(F)cc2)c(=S)s1 | inactive
86 | COc1ccc2c(c1)C(C)=CC(C)(C)N2C(=O)CNCc1ccc2c(c1)OCO2 | 20.6 µM (active)
87 | CCC(=O)Nc1nnc(S(=O)(=O)N2CCCc3ccccc32)s1 | inactive
88 | O=C(O)C1CCCCC1C(=O)Nc1ccc(Cl)cc1 (configuration not stated) | inactive

Row | SMILES | Potency
89 | COc1ccc(CCn2nnnc2C(c2ccccc2)N2CCN(C)CC2)cc1OC (configuration not stated) | inactive
90 | COc1ccc2[nH]c(=O)c(CNc3ccc(C)c(C)c3)cc2c1 | 8.2 µM (active)
91 | Cc1ccc(S(=O)(=O)C(C#N)c2nc3ccccc3nc2N2CCCC2)cc1C (configuration not stated) | inactive
92 | Cc1cc(C)n(Cc2cnc(N3CCOCC3)s2)n1 | inactive
93 | Cc1ccc(C(=O)NCC(=O)O)s1 | inactive
94 | O=C(COC(=O)c1cccnc1Cl)NC12CC3CC(CC(C3)C1)C2 | inactive
95 | CC(=O)NC(NC(=S)Nc1c(C)n(C)n(-c2ccccc2)c1=O)C(Cl)(Cl)Cl (configuration not stated) | inactive
96 | COc1ccc(OC)c(/C=C/C(=O)OCC(=O)Nc2ccc3c(c2)OCCO3)c1 | 16.4 µM (active)
97 | CCCCC(CCCC)c1ccc(C=Nc2ccc(/C=C/c3ccnc4ccccc34)cc2)cc1 | 11.2 µM (active)
98 | NC(=O)N1CCCC1C(=O)Nc1ccc(Cl)c(Cl)c1 (configuration not stated) | inactive
99 | CCN1C(=O)[C@H]2[C@@H](c3ccc(C)cc3)N3C(=O)N(c4cccc(Br)c4)C(=O)[C@@]3(CC)[C@H]2C1=O | inactive
100 | Fc1cccc2ncnc(OCc3ccccc3)c12 | inactive
101 | O=C(CSc1ncn[nH]1)NCc1ccc2c(c1)OCO2 | inactive
102 | COc1ccc(NC(=O)c2sccc2SCC#N)cc1 | inactive
103 | CCn1c(SCC(=O)NCC2CCCO2)nc2cc(S(=O)(=O)N3CCCCC3)ccc21 (configuration not stated) | inactive
104 | Cc1cc(C)c(NC(=O)CS(=O)CC(=O)Nc2cccnc2)c(C)c1 (configuration not stated) | inactive
105 | O=C(CCNC(=O)c1ccccc1Cl)NCc1ccco1 | inactive
106 | O=C(Cc1ccccc1)Nc1ccc(NC(=O)c2cccnc2)cc1 | inactive
107 | CCN(CC)S(=O)(=O)c1ccc(C(=O)N2CCN(C3=NS(=O)(=O)c4ccccc43)CC2)cc1 | inactive
